Laboratory results taken from publication PMC10668032, “Altered binding affinity of SIX1-Q177R correlates with enhanced WNT5A and WNT pathway effector expression in Wilms tumor”.
The full ranking holds about 33,000 sequences; the median of “e-score” is about -0.05, and the highest 2% start at about 0.38. Shown is part of a subset that was picked to be rich in the highest values.

Target: T1, SIX1-Q177R homeodomain (human, UniProt Q15475 108-198, Q177R)
T1 sequence: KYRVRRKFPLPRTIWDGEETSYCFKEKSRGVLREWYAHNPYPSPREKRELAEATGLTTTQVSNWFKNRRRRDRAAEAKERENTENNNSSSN
Test: universal protein binding microarray; Universal all-10-mer PBM (8x60K, AMADID 030236), 300 nM GST-tagged protein, Alexa Fluor 488 anti-GST; buffer, salt, pH and temperature not stated (as in Berger); high values mean tight binding
Conditions: protein: ivt; tags: N-terminal GST; dsDNA, one strand shown
How it was run: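 GST-tagged homeodomains were made by in vitro transcription/translation and quantified by anti-GST western blot against a recombinant GST standard curve. They were applied in duplicate at 300 nM final concentration to universal 'all 10-mer' protein binding microarrays (8×60K format). Binding was quantified as 8-mer E-scores with the Universal PBM Analysis Suite.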

Sequence | binding signal
GACACAGC | 0.17 ± 0.0393 E-score
CCACCTCC | 0.159 ± 0.00267 E-score
CATGACCC | 0.218 ± 0.0214 E-score
ACACGTAA | 0.323 ± 0.00431 E-score
CCACTCCA | 0.152 ± 0.00234 E-score
AAGAACAC | 0.423 ± 0.0082 E-score
AGGTGTAT | 0.441 ± 0.0169 E-score
ACACTTCA | 0.313 ± 0.047 E-score
CCCCCGAA | 0.238 ± 0.0222 E-score
GCACCGCC | 0.265 ± 0.00467 E-score
GGATCCCA | 0.235 ± 0.0247 E-score
CCGTGTCC | 0.408 ± 0.0236 E-score
ATTATACA | 0.165 ± 0.0294 E-score
AGTGTGAA | 0.276 ± 0.021 E-score
TCCATGGA | 0.1596 ± 0.000424 E-score
CCCCCACA | 0.262 ± 0.0205 E-score
AACACTTC | 0.326 ± 0.0413 E-score
ATCGACTC | 0.201 ± 0.019 E-score
CAGGGGTA | 0.234 ± 0.0165 E-score
AGCTACAC | 0.435 ± 0.00848 E-score
CAACGCCA | 0.175 ± 0.0166 E-score
ACACCCCA | 0.4705 ± 0.00327 E-score
GGTGTTGA | 0.4626 ± 0.00453 E-score
CACGCGAG | 0.27 ± 0.0228 E-score
CACTACAG | 0.196 ± 0.0315 E-score

Sequence | binding signal
AGGTGCAA | 0.169 ± 0.04 E-score
CTGTACAC | 0.41165 ± 0.000233 E-score
CACACCCG | 0.423 ± 0.0208 E-score
GCCGTGTA | 0.419 ± 0.00774 E-score
GTGTTTTA | 0.361 ± 0.026 E-score
CACACACA | 0.184 ± 0.063 E-score
ACCGCTAG | 0.171 ± 0.0167 E-score
GGGTCACA | 0.202 ± 0.0391 E-score
CGTATACG | 0.153 ± 0.0218 E-score
CCGTGTTA | 0.4236 ± 0.00253 E-score
ACCCGGGA | 0.192 ± 0.0367 E-score
TACCCGGA | 0.247 ± 0.00272 E-score
CCCGGGGA | 0.206 ± 0.0149 E-score
ATCGTGTA | 0.403 ± 0.0236 E-score
CACGGGCG | 0.204 ± 0.0346 E-score
ACCAGTGG | 0.189 ± 0.0039 E-score
AGTGTTAG | 0.394 ± 0.00412 E-score
CTGGTGTC | 0.4826 ± 0.00371 E-score
CGGCTGAC | 0.174 ± 0.0351 E-score
CTGGGTAC | 0.278 ± 0.0111 E-score
CACGAGTG | 0.317 ± 0.0328 E-score
CCAGGATA | 0.2169 ± 0.00146 E-score
ACGGTGTC | 0.4875 ± 0.00246 E-score
CTCGACAC | 0.419 ± 0.0214 E-score
CACGTCCC | 0.165 ± 0.0267 E-score

Sequence | binding signal
CAACCCCA | 0.173 ± 0.00554 E-score
ACATACCC | 0.17 ± 0.00441 E-score
ACGGGGTC | 0.214 ± 0.0134 E-score
AGCCCGGG | 0.157 ± 0.00865 E-score
CAATGGTG | 0.299 E-score
CCGAACCG | 0.175 ± 0.0143 E-score
CACAGTGG | 0.16 ± 0.0343 E-score
ATAGTGTA | 0.391 ± 0.0352 E-score
CCCCGAGC | 0.198 ± 0.0241 E-score
AGTGCACC | 0.28 ± 0.00682 E-score
TCTTAACA | 0.202 ± 0.0606 E-score
CGAGTACC | 0.168 ± 0.00651 E-score
ACTGGGCG | 0.192 ± 0.0152 E-score
AGTATCAG | 0.266 ± 0.0112 E-score
ACACGGAC | 0.367 ± 0.00972 E-score
GTGTTCAA | 0.3855 ± 0.00337 E-score
ACCTCACG | 0.153 ± 0.0322 E-score
GGGGGTCA | 0.313 ± 0.0364 E-score
TACACGCA | 0.406 ± 0.0157 E-score
GAGTGTCA | 0.45 ± 0.0122 E-score
AGTGTTGA | 0.318 ± 0.0168 E-score
AAGTGTAC | 0.391 ± 0.0232 E-score
CACCAGTG | 0.404 ± 0.0086 E-score
CACCCAAC | 0.301 ± 0.0371 E-score
GAGCACCA | 0.243 ± 0.0142 E-score

Sequence | binding signal
CCCCTCTA | 0.2508 ± 0.000354 E-score
ACACGCTA | 0.383 ± 0.0134 E-score
ACACCAGC | 0.4638 ± 0.00122 E-score
CAACACGG | 0.38 ± 0.0301 E-score
GCGTACCC | 0.237 ± 0.0376 E-score
CACCCTAC | 0.387 ± 0.01 E-score
ACCCCCCG | 0.329 ± 0.0392 E-score
AGTGTTCC | 0.334 ± 0.0173 E-score
ATGAACAC | 0.4 ± 0.0197 E-score
CACCACTC | 0.322 ± 0.00333 E-score
CACCACCA | 0.329 ± 0.0106 E-score
ATTAGGTG | 0.296 ± 0.00518 E-score
GCTGATAC | 0.243 ± 0.0143 E-score
AGTACACA | 0.253 ± 0.0191 E-score
CCTCCTAA | 0.197 ± 0.00216 E-score
CACGTGTA | 0.4 ± 0.0127 E-score
CAGGCAGG | 0.186 ± 0.0165 E-score
CCACACGA | 0.234 ± 0.0111 E-score
AATGGGTG | 0.281 ± 0.0496 E-score
ACCCCGGA | 0.299 ± 0.00931 E-score
ACCCCCAT | 0.272 ± 0.0289 E-score
CCAATTTA | 0.238 ± 0.0221 E-score
CCCCAGGA | 0.173 ± 0.00623 E-score
CACCTTTC | 0.195 ± 0.00584 E-score
GGGTAGTA | 0.161 ± 0.0206 E-score

Sequence | binding signal
GAGCACAC | 0.262 ± 0.0319 E-score
AGTGTCAG | 0.4435 ± 0.00254 E-score
ATTCTACA | 0.181 ± 0.0191 E-score
GAGCACCC | 0.283 ± 0.0502 E-score
CACCTGTA | 0.232 ± 0.0126 E-score
CGGATCAC | 0.174 ± 0.0108 E-score
ATCACACC | 0.442 ± 0.00795 E-score
CACTAGCG | 0.188 ± 0.0248 E-score
ACACCTCC | 0.4719 ± 0.000629 E-score
CCGGATCG | 0.199 ± 0.0134 E-score
CACGCACG | 0.304 E-score
AATTTACA | 0.182 ± 0.0161 E-score
ACACAGGT | 0.252 ± 0.0297 E-score
CACTGCAC | 0.223 ± 0.0117 E-score
CACGTGAC | 0.258 ± 0.0152 E-score
CCCTTCCC | 0.181 ± 0.0277 E-score
GGGTCGAA | 0.182 ± 0.0133 E-score
CGTGTTGA | 0.358 ± 0.0177 E-score
CTACGACA | 0.172 ± 0.0171 E-score
ACTCCAGG | 0.228 ± 0.00384 E-score
CGGGTACG | 0.182 ± 0.00752 E-score
ACAACCCC | 0.207 ± 0.03 E-score
CACCGAAA | 0.329 ± 0.00917 E-score
CGAAAACA | 0.186 ± 0.0616 E-score
AATCTGAC | 0.17 ± 0.00849 E-score

Sequence | binding signal
CGTGTGCA | 0.202 ± 0.0212 E-score
AAGTAATC | 0.163 ± 0.0142 E-score
CCACTTCC | 0.16 ± 0.0569 E-score
GACACACA | 0.334 ± 0.044 E-score
TATACACA | 0.169 ± 0.034 E-score
GCACCGAA | 0.156 ± 0.0137 E-score
GGATACAC | 0.424 ± 0.00693 E-score
GCGACACC | 0.487 ± 0.00655 E-score
CGCGACAC | 0.4355 ± 0.00314 E-score
GACCCGCC | 0.18 ± 0.0248 E-score
TGATACCA | 0.325 ± 0.0116 E-score
AGTACACT | 0.406 ± 0.0266 E-score
GTGTGTGA | 0.229 ± 0.0436 E-score
CGAGTGTC | 0.415 ± 0.00743 E-score
GATACCGA | 0.214 ± 0.0181 E-score
TACACGTA | 0.355 ± 0.0208 E-score
CACACTGC | 0.258 ± 0.0222 E-score
AAACGTGT | 0.303 ± 0.054 E-score
GCACTATA | 0.191 ± 0.0272 E-score
TAGTGAGA | 0.154 ± 0.0331 E-score
CAGTGTCA | 0.4579 ± 0.00161 E-score
AAACCTGG | 0.169 ± 0.0219 E-score
GCTCACAC | 0.276 ± 0.0114 E-score
ACTTCGTG | 0.238 ± 0.000686 E-score
ACCCTTCC | 0.161 ± 0.0416 E-score

Sequence | binding signal
CACGAACA | 0.25 ± 0.0125 E-score
ACACGAAC | 0.3433 ± 0.00132 E-score
GAGTATCC | 0.199 ± 0.0139 E-score
CTGTACCC | 0.183 ± 0.0197 E-score
GACACCCC | 0.487 ± 0.00971 E-score
TGATAACA | 0.153 ± 0.0108 E-score
ACTGCATA | 0.2138 ± 0.00024 E-score
GGGTAAAC | 0.193 ± 0.00601 E-score
CGGTGTCC | 0.489 ± 0.00456 E-score
CGTGTGCC | 0.168 ± 0.0218 E-score
CCCCCTTC | 0.2098 ± 0.000417 E-score
CTGAACAC | 0.4224 ± 0.00137 E-score
CACCAAGC | 0.26 ± 0.0355 E-score
GGGGTCGA | 0.298 ± 0.0393 E-score
ACCGGGTA | 0.212 ± 0.00998 E-score
ACCAAACA | 0.244 ± 0.0473 E-score
GTATACCA | 0.152 ± 0.0219 E-score
ACCCGGTA | 0.236 ± 0.00419 E-score
ATAAACCC | 0.16 ± 0.0287 E-score
CACACTCG | 0.3527 ± 0.00165 E-score
CTCCCTAA | 0.165 ± 0.0334 E-score
CACGGTGG | 0.26 ± 0.0142 E-score
